Where “and” joins values, the source holds several entries; their conditions need not be identical. Identical values can stand only once. Calls of active or inactive are those of the source. How the source made its calls: active means hit-call score of the fitted dose curve at least 0.9, where 1 is the maximum; inactive means score below 0.9.

Read-out in the assay: CYP4A11 (gene 1579)
Briefly: LTEA_HepaRG_CYP4A11: Life Technologies and Expression Analysis (LTEA) Assay for CYP4A11 using HepaRG (AID 2283486). As to conditions: mRNA level, 48 h; actives raise or lower the signal. The procedure:
LTEA_HepaRG is a cell based, multiplexed-readout assay that uses HepaRG, a human liver cell line, with measurements taken at 48 hours after chemical dosing on a 96-well plate.LTEA_HepaRG_CYP4A11 is one of 102 assay component(s) measured in the LTEA HepaRG cell culture assay. It is a marker of NR mediated metabolism.Data from the assay component LTEA_HepaRG_CYP4A11 was analyzed into 1 endpoint. This assay endpoint, LTEA_HepaRG_CYP4A11, was analyzed with bidirectional fitting relative to DMSO as the negative control and baseline of activity. Using a type of inducible reporter, measures of mRNA induction for gain or loss-of-signal activity can be used to understand regulation of transcription factor activity. To generalize the intended target to other relatable targets, this assay endpoint is annotated to the cyp intended target family, where the subfamily is xenobiotic metabolism.
A total of 1060 chemcials from the ToxCast library were tested in eight-point concentration-response experiments. Cell culture and cytotoxicity assays were conducted at Thermo Fisher Scientific's Custom Services facility (Madison, WI). A single lot of human HepaRG cells (Thermo Fisher Scientific, Frederick, MD) was used for the cell culture experiments. 96-well format collagen type I coated plates of human HepaRG cells were prepared using established methods. Briefly, cryopreserved HepaRG cells were thawed, plated at a density of approximately 100,000 cells/well in HepaRG Thaw, Plate, and General Purpose media (HPRG770, Thermo Fisher Scientific), and incubated for 48 hours. 0.5% DMSO was selected as vehicle control to balance the requisite need of DMSO in HepaRG cultures to maintain differentiation (for example, baseline metabolism, proportions of hepatocytes vs. cholangiocytes), while enabling further hepatic receptor pathway activation (for example, PXR and CAR) in response to chemical exposure. 48 hours after plating, the culture medium was replaced with HepaRG Serum-Free Incudtion Media. Cells were exposed to each test chemical in duplicate and maintained in CO2 incubators for another 48 hours. Chemical plates were thawed to room temperature and 200x concentrations of treatment groups were prepared. 8-point conentration-reponse curves were made with the highest exposure at 100 uM, followed by half-log dilutions, all in 0.5% DMSO. Each test plate contained variouse controls, induction positive controls (1mM phenobarbital), cytotoxicity positive controls ([…] aflatoxin B1), vehicle controls (0.5% DMSO), and total lysis controls (0.5% DMSO). Cell morphology images were taken using an Essen IncuCyte FLR automated microscope, with six 96-well plates imaged in about 24 minutes. Images were captured and exported and JPEG files. Spent culture media was transfered to black-well plates for the LDH assay, and remaining media was sorted at -80 C for later use. Cells were treated with RLT buffer and frozen until shipped for gene expression analysis. Total RNA was isolated from the cell suspension in 75 uL of Buffer RLT (Qiagen, Germantown, MD 20874) by Quintiles/Expression Analysis (Durham, NC) using a custom isolation procedure. Total RNA from each plate well was transferred to a preamplification plate. Fluidigm's 96.96 Dynamic ArrayTM (Fluidigm, Amsterdam, the Netherlands) technology was used for gene expression analyses by quantitative reverse transcription polymerase chain reaction (qRT-PCR, performed by Quintiles/Expression Analysis, Durham, NC)89. Standard TaqManTM Assays (Applied Biosystems/ThermoFisher Scientific, Foster City, CA) were used to assess the expression of 93 genes selected based on their selectivity and sensitivity to important hepatic receptors known to be modulated by environmental chemicals; importance in human hepatocyte functionality; and hepatotoxicity. […]
For `CCOP(=S)(OCC)Oc1nc(Cl)c(Cl)cc1Cl`, the compound was called inactive.
The same measure, in the same setting: for `ClCC(Cl)CCl` the value was “inactive”; for `Cc1ccccc1N`, “inactive”.
Usually AC50 stands for the concentration at which the activity in the assay is half-maximal. For the compound `CCN1CCC2(CC1)COc1cc3c(cc12)N(C(=O)c1ccc(-c2ccc(-c4nnc(C)o4)cc2C)cc1)CC3`, the AC50 is 46.8 µM (active).
With `COc1cc(-c2ccc(N)c(OC)c2)ccc1N`, the AC50 was 62.6 µM (active) and 50 µM (active).
`O=C(O)C(F)(F)C(F)(F)C(F)(F)C(F)(F)C(F)(F)C(F)(F)C(F)(F)C(F)(F)C(F)(F)C(F)(F)F`: the half-maximal activity concentration (AC50) is 21.5 µM (active).
Same read-out and setting: to `O=C(O)C(F)(F)C(F)(F)C(F)(F)C(F)(F)C(F)(F)C(F)(F)F` belongs 18.6 µM (active).
With `NC(=O)O`, the compound was called inactive.
As to `CC(C)(C)CC(C)(C)c1ccc(O)cc1`, the AC50 was 72.3 µM (active).
For the compound `CC(=O)[O][Hg][c]1ccccc1`, the compound was classed as inactive.
On to `O=C(Nc1ccc2[nH]ccc2c1)c1cc2cc(F)ccc2n1Cc1cccc(F)c1`, for which the AC50 is 16.6 µM (active).
Same read-out and setting: to `O=[N+]([O-])c1ccc(O)c([N+](=O)[O-])c1` belongs 31.5 µM (active).
On the same count and under the same terms, to `C[C@]12CCC(=O)C[C@@H]1CC[C@@H]1[C@@H]2CC[C@]2(C)[C@@H](O)CC[C@@H]12` belongs 23.9 µM (active); to `ClC1(Cl)C2(Cl)C3(Cl)C4(Cl)C(Cl)(Cl)C5(Cl)C3(Cl)C1(Cl)C5(Cl)C24Cl` (stereo not given), 20 µM (active).
On to `O=C(O)C(Cl)(Cl)Cl`, for which the compound was called inactive.
As for `C=CC(=O)OCCCCCC(C)C`, the outcome was inactive.
For the compound `CC(C)(OO)c1ccccc1`, the compound was called inactive.
In the case of `Oc1cccc2cccnc12`, the compound was classed as inactive.
Same read-out and setting: to `CCC(C)(C)c1ccc(O)c(C(C)(C)CC)c1` belongs “inactive”.
Regarding `CCCCCCCCc1ccc(O)cc1`, the AC50 was 65.8 µM (active).
Same read-out and setting: for `O=C1C2(Cl)C3(Cl)C4(Cl)C(Cl)(Cl)C5(Cl)C3(Cl)C1(Cl)C5(Cl)C24Cl` (stereo not given) the value was 22.8 µM (active).
Take `CC(C)(C)c1cc(O)ccc1O`: the result was inactive.
As to `C=C(C)C(=O)[O][Sn]([CH2]CCC)([CH2]CCC)[CH2]CCC`, the AC50 is 1.49 µM (active).
Consider `CCOP(=S)(OCC)SCSP(=S)(OCC)OCC`, for which the call was inactive.
In the case of `CC(C)(c1ccccc1)c1ccc(O)c(C(C)(C)c2ccccc2)c1`, the AC50 was 73.4 µM (active).
Regarding `CN(C)N=O`, the call was inactive.
On the same count and under the same terms, to `Cn1sc(Cl)cc1=O` belongs “inactive”; to `O=c1[nH]c(=O)[nH]c(=O)[nH]1`, “inactive”.
Consider `CC12CC1(C)C(=O)N(c1cc(Cl)cc(Cl)c1)C2=O` (stereo not given), for which the AC50 was 9.13 µM (active).
Take `CCC(=O)C(CC(C)N(C)C)(c1ccccc1)c1ccccc1` (stereo not given): the compound was called inactive.

Values taken from PubChem BioAssay (EPA / NIEHS).
